Bioassay records: PubChem, National Center for Advancing Translational Sciences (NCATS)
HCV inh – inhibitors of hepatitis C virus infection; Huh7.5.1 HCVcc-Cre infection, luciferase reporter, 44 h; Potency, µM (top dose mostly 41.8 µM), for the others: top-dose activity change, negative = inhibition, actives largely listed as inhibitors; hit rate 3.4% among 340,000; AID 651820; active = well fitted inhibition curve with a large enough effect; inconclusive = small, poorly fitted or top-dose-only effect, or another doubt; inactive = no such curve, though single readings can be large or run the other way; also: potency is read from the fitted curve at half-maximal effect; % is scaled to controls: 0 for no effect and ±100 for the full control effect
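Luciferase read-out (15 sec integration) after a 15 min room-temperature substrate step quantifies HCVcc-Cre infection. Cells, 1,000 per well, had compound added 4 h post-plating, then virus at ~0.5 moi, and were cultured 44 h.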
MARV entry inh – Marburg virus entry inhibition. Marburg virus pseudotyped entry inhibition, cell reporter. Potency, µM (highest dose often 37.8 µM), without a hit: at the highest dose activity change, negative = inhibition, hits mostly inhibitors. hit rate 1.8% among 300,000; calls by dose curve; tested in HEK293 cells; also: potency is read from the fitted curve at half-maximal effect; % is scaled to controls: 0 for no effect and ±100 for the full control effect
Lassa entry inh – inhibitors of Lassa virus binding or cell entry | Lassa virus pseudotype entry inhibition, cell reporter | Potency, µM (top dose mostly 37.9 µM), for inactives: at the top dose activity change, negative = inhibition, actives largely listed as inhibitors | hit rate 1.2% among 300,000 | AID 540256; calls by dose curve; tested in HEK293 cells; also: potency is read from the fitted curve at half-maximal effect; % is scaled to controls: 0 for no effect and ±100 for the full control effect; nearly all actives have a fitted effect of over 50% in size
SARS PLpro yeast – inhibitors of SARS-CoV papain-like protease in yeast; Potency, µM (highest dose often 32.9 µM), for the others: at the top dose activity, positive = growth rescue, most hits filed as activators; hit rate 0.19% among 330,000; S. cerevisiae expressing SARS-CoV PLpro, growth rescue; AID 485353; calls by dose curve; also: potency is read from the fitted curve at half-maximal effect; 0% is about no effect; nearly all actives have a fitted effect of over 55% in size
FMDV inh – blocks foot and mouth disease virus. FMDV antiviral cell-based qHTS. Potency, µM (highest dose often 57.9 µM), for the others: at the top dose activity change, negative = inhibition, hits mostly inhibitors. hit rate 1.2% among 410,000; calls by dose curve; tested in HEK293T cells; also: read-out not given here; potency is read from the fitted curve at half-maximal effect; % is scaled to controls: 0 for no effect and ±100 for the full control effect; nearly all actives have a fitted effect of over 45% in size
HCMV antiviral – human cytomegalovirus inhibition; hit rate 4.5% among 410,000; HFF cells, HCMV-luciferase reporter, 72 h; hits give low values; activity change, negative = inhibition, % at 57.5 µM; AID 1259415; in the data active = activity change below about -60%; inconclusive = no clear call, values can overlap the other calls; inactive = above about -39%; also: % is scaled to controls: 0 for no effect and ±100 for the full control effect
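Inhibition of viral replication was scored as loss of reporter luminescence in HFFs infected with HCMV-luciferase (MOI 1 PFU/cell) for 72 h; compounds tested at 2 doses, normalized to buffer and Salinomycin controls.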
Active calls of the source: *; ! = repeats disagree; [ ] = remark or other dose. The list is not random: actives were taken first. Their share in the collection is about 8%.

Screening CCCc1cc(NC(=O)COC(=O)c2ccc(O)cc2O)n(-c2ccccc2)n1 returned HCV inh 11µM*, SARS PLpro yeast 0%, FMDV inh inconclusive and HCMV antiviral 0.
For COc1ccc(C)cc1NS(=O)(=O)c1ccc2c(c1)[C@H]1C=CC[C@H]1[C@@H](c1cccc(Cl)c1)N2 the results were MARV entry inh 25%[46.1 µM], Lassa entry inh 24%[46.1 µM], FMDV inh -7% and HCMV antiviral 9.
For CCOP(=O)(OCC)OCC the results were HCV inh 27%, SARS PLpro yeast 5%, FMDV inh -22% and HCMV antiviral 16.
`CCOC(=O)N1CCN(C(=O)C2c3cc(OC)c(OC)cc3C(=O)N3CCc4ccccc4C23)CC1` (stereo not given) gave HCV inh 2%, MARV entry inh -3%, Lassa entry inh -11%, SARS PLpro yeast 8%, FMDV inh -19% and HCMV antiviral -4.
Screening O=c1cccc2c1c1cc[nH]c3ccc(=O)n2c31 returned HCV inh inconclusive, SARS PLpro yeast 3%, FMDV inh -22% and HCMV antiviral -70*.
CNc1nnc(-c2ccc(C)cc2)c2ccccc12 was read as HCV inh inconclusive, MARV entry inh 22%[46.1 µM], Lassa entry inh 7.9µM*, SARS PLpro yeast -1%, FMDV inh -24% and HCMV antiviral inconclusive.
Screening O=C(NC(c1cccnc1)C(F)(F)F)c1cc(COc2ccc3c(c2)CCCC3)on1 (stereo not given) returned HCV inh 4.5µM*, SARS PLpro yeast -9%, FMDV inh 0% and HCMV antiviral -82*.
`Cc1ccc(-c2ccc(CCC(=O)O)n2-c2cccc(C)c2C)cc1` gave MARV entry inh 6%[46.1 µM], Lassa entry inh inconclusive, FMDV inh -16% and HCMV antiviral 10.
`O=C(c1ccc2nc(-c3ccco3)c(-c3ccco3)nc2c1)N1CCN(c2ccccc2)CC1` gave HCV inh inconclusive, MARV entry inh 16µM*, Lassa entry inh -22%, SARS PLpro yeast -11%, FMDV inh inconclusive and HCMV antiviral -108*.
For COc1cccc2c1C(=N)c1c(O)c3c(c(O)c1C2=O)CC(O)(C(C)=O)CC3OC1CC(N)C(O)C(C)O1 (stereo not given) the results were HCV inh inconclusive, MARV entry inh 0.35µM*, Lassa entry inh 0.63µM* and FMDV inh inconclusive.
For Cc1ccc(NC(=O)CN2C(=O)CSc3ccc(S(=O)(=O)N(C)C)cc32)c(C)c1 the results were Lassa entry inh 22%[46.1 µM], FMDV inh 9% and HCMV antiviral -9.
COc1cccc([C@@H]2Oc3ccc(OC)cc3[C@H](O)[C@H]2O)c1 was read as MARV entry inh -7%[14.2 µM].
`O=C(Nc1cn(-c2ccccc2)nc1-c1ccc(F)cc1)c1ccccc1` gave HCV inh -19%, MARV entry inh 4%, Lassa entry inh 12%, SARS PLpro yeast -4%, FMDV inh 7% and HCMV antiviral -61*.
Screening COc1ccc(OC)c(-c2ccnc(-n3ncc(C(=O)N4CCN(CCO)CC4)c3C3CC3)n2)c1 returned FMDV inh -8%.
Screening COc1cccc(CNC(=O)C2CCCN(S(=O)(=O)c3ccc4c(ccn4C)c3)C2)c1OC (stereo not given) returned Lassa entry inh -26%[46.1 µM], FMDV inh inconclusive and HCMV antiviral -30.
Screening Cc1ccc(CNC(=O)CCCN2C(=O)COc3ccc(C)cc32)cc1 returned Lassa entry inh -14%[46.1 µM], FMDV inh -17% and HCMV antiviral -8.
`Cc1ccc(C(=O)NCCc2nnc3n2CCN(C(=O)c2ccnc(Cl)c2)CC3)cc1` gave FMDV inh 1%.
Screening Cc1ccccc1N1C(=O)CC1(C#N)c1ccc(OCc2ccccc2)cc1 (stereo not given) returned HCV inh -29%, MARV entry inh inconclusive, Lassa entry inh 10µM*, SARS PLpro yeast -7%, FMDV inh -8% and HCMV antiviral -85*.
`O=C(NCCN1C(=O)S/C(=C\c2ccc(OC(F)F)cc2)C1=O)C1=COCCO1` gave HCV inh 11µM*, MARV entry inh inconclusive, Lassa entry inh inconclusive, SARS PLpro yeast -4% and FMDV inh -14%.
Screening N=c1ccn2c(n1)O[C@H]1[C@@H](CO)[C@H](O)O[C@H]12 returned HCV inh inconclusive, FMDV inh -20% and HCMV antiviral -98*.
Cc1ccc(CNC(=O)c2cc(-c3ccc(Cl)cc3)on2)cc1 was read as MARV entry inh 5%[46.1 µM], Lassa entry inh -1%[46.1 µM], FMDV inh -15% and HCMV antiviral 10.
For CCc1ccc(S(=O)(=O)c2cnc3ccc(OC)cc3c2N2CCCC(C)C2)cc1 (stereo not given) the results were MARV entry inh inconclusive, FMDV inh -17% and HCMV antiviral -29.
COc1cccc(CNC(=O)Nc2cc(C(=O)NCc3cccc(F)c3)ccc2N2CCCC2)c1 was read as Lassa entry inh inconclusive, FMDV inh -8% and HCMV antiviral -1.
For Cc1noc(C)c1CC(=O)N1CCOc2c(cc(-c3nc4ccccc4s3)cc2OC2CCOC2)C1 (stereo not given) the results were FMDV inh -9%.
`N=C1C(c2nc(-c3ccc(Br)cc3)cs2)=C(O)CN1NC(=O)c1ccc([N+](=O)[O-])cc1` gave HCV inh 2%, MARV entry inh -19%[46.1 µM], Lassa entry inh 0%, SARS PLpro yeast 1%, FMDV inh -2% and HCMV antiviral -102*.
Screening CCN(CC)c1ccc(C(=O)NC(=S)N2CCN(Cc3ccc4c(c3)OCO4)CC2)cc1 returned HCV inh 11µM*, MARV entry inh 2%, Lassa entry inh -4%, SARS PLpro yeast -26%, FMDV inh -19% and HCMV antiviral -8.
CCCCC(=O)OCC(=O)C1(O)Cc2c(O)c3c(c(O)c2C(OC2CC(NC(=O)C(F)(F)F)C(O)C(C)O2)C1)C(=O)c1c(OC)cccc1C3=O (stereo not given) was read as HCV inh 3.5µM*, MARV entry inh inconclusive, Lassa entry inh inconclusive, FMDV inh -3% and HCMV antiviral -98*.
Screening CCCCCc1cc(=O)oc2c(C(CCN3CCCCC3)c3ccc(OC)cc3)c(OC)cc(OC)c12 (stereo not given) returned HCV inh inconclusive, SARS PLpro yeast -1%, FMDV inh -11% and HCMV antiviral 7.
